About 2,100 (0.53%) of roughly 400,000 compounds were called active. About 14% were inconclusive and are not listed. The rule behind the calls is not given here. Shown is part of a subset that was picked to be rich in actives.
These compounds were tested against Ataxin-2 (Homo sapiens) (UniProt Q99700) (assay: qHTS for Inhibitors of ATXN expression.).
Type: functional

Sequence of Ataxin-2 (Homo sapiens) (Q99700 whole entry): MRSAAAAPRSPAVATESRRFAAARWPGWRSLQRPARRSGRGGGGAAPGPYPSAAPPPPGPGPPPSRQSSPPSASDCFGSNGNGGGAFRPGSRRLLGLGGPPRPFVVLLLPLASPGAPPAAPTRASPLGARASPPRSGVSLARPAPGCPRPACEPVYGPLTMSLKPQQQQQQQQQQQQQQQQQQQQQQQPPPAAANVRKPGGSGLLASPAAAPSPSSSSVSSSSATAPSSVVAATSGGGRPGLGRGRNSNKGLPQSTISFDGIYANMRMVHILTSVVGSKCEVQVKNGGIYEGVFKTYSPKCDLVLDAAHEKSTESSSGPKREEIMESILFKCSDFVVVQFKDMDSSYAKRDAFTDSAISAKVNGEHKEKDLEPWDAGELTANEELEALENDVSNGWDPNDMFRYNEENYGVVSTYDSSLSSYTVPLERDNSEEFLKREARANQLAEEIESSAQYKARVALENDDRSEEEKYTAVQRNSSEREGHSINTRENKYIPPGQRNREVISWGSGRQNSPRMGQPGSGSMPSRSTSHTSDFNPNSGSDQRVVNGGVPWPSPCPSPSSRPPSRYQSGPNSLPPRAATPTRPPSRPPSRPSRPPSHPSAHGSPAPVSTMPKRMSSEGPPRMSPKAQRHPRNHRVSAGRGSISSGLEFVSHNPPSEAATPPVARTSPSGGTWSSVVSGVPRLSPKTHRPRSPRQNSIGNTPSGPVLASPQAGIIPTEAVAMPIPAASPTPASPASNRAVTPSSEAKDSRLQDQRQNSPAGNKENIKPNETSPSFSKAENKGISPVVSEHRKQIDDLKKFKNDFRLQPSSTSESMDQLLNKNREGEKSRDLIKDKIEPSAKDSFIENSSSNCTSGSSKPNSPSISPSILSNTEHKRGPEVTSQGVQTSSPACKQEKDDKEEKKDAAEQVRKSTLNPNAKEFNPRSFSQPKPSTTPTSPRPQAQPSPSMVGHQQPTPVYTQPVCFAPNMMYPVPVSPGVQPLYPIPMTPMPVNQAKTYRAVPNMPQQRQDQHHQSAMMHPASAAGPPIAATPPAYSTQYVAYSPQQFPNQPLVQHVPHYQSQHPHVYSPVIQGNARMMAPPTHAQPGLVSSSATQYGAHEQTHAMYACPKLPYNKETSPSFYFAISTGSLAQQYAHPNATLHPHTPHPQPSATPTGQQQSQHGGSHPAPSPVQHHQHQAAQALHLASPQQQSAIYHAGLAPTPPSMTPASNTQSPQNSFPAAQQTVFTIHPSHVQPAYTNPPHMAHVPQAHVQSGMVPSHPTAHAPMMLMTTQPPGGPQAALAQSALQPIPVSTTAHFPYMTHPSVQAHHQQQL

SMILES	Potency
COc1ccc(CCn2c(C)cc(C(=O)CCl)c2C)cc1OC	39.8 µM (active)
Cc1ccc(-c2nnc(Nc3ccc4c(c3)OCO4)c3ccccc23)cc1S(=O)(=O)NC(C)C	inactive
CCc1cc2c(-c3ccccc3)cc(=O)oc2c2c1OCN(Cc1ccc(F)cc1)C2	inactive
CCOC(=O)c1cc(-c2ccc3c(c2)OCO3)nc2onc(C)c12	inactive
CC(=O)Nc1cccc(NC(=O)CSc2ncc(C(=O)Nc3ccccc3)c(=O)n2C)c1	39.8 µM (active)
Cc1ccc(S(=O)(=O)N2CCCN(C(=O)c3ccc(-n4cccn4)cc3)CC2)cc1	inactive
O=C(Nc1ccccc1)Nc1cccc2nsnc12	inactive
CC(CCc1ccccc1)NC(=O)C1CCC1 (centres undefined)	inactive
COc1ccc(C(=O)N2C(=O)c3ccc(N)cc3C2=O)cc1	inactive
Cc1cccc2c1-c1sc(C(=O)Nc3nccs3)cc1CO2	inactive
COC(=O)N/N=C/c1cccc(OC(=O)c2ccc3c(c2)OCO3)c1	inactive
NC(=O)c1cc(S(=O)(=O)N2CCCCC2)cs1	inactive
Cc1c(O)ccc2c(CN(C)Cc3ccccc3)cc(=O)oc12	inactive
N=C(N)N/N=C(\c1ccc(F)cc1)c1ccc(C(F)(F)F)cc1	5.97 µM (active)
CC(=O)Nc1ccc(NC(=O)CCC(=O)Oc2ccc(C)cc2)cc1	inactive
O=C(C=Cc1ccccn1)c1ccccc1	35.5 µM (active)
Cc1cc(N=Nc2ccc(C)c(N=Nc3cc(C)c(N)cc3N)c2)c(N)cc1N	39.8 µM (active)
O=C(CN1C(=O)NC2(CCOc3ccccc32)C1=O)Nc1ccc(F)c(F)c1F (centres undefined)	inactive
O=C1C=C(N(CCO)Cc2ccccc2)c2ccccc2C1=O	29.9 µM (active)
Cc1ccc(CCC(=O)Nc2ccccc2C(=O)O)o1	inactive
COc1ccc2sc(-c3ccc(N(C)C)cc3)c(C#CC(C)(C)O)c2c1	inactive
N#CC(C#N)=c1ccc2c(c1)NC1(CCCCC1)N=2	12.6 µM (active)

SMILES	Potency
CCOC(=O)c1cc2c(=O)n3ccccc3nc2n(C(C)C)/c1=N\C(=O)c1c(-c2c(F)cccc2Cl)noc1C	inactive
Cc1ccc2oc3c(c(=O)c2c1)C(c1ccc(O)cc1)N(CCCN(C)C)C3=O (centres undefined)	inactive
O=C(Cn1cnc2ccccc21)Nc1cccc([N+](=O)[O-])c1	inactive
Cc1c(Br)c(=O)oc2c(Br)c(O)ccc12	inactive
O=C(COC(=O)c1cccc([N+](=O)[O-])c1)NNC(=O)c1cccs1	inactive
Cc1cc(C)n2nc(SCC(=O)Nc3ccc(F)c(F)c3F)nc2n1	inactive
COc1ccc(C(=O)Nc2ccc(S(=O)(=O)Nc3nccc(C)n3)cc2)cc1[N+](=O)[O-]	inactive
Cn1cc(C(=O)N2CCN(c3cccc(C(F)(F)F)c3)CC2)c2c3ccccc3n(C)c2c1=O	31.6 µM (active)
CCN(CC)S(=O)(=O)c1ccc(C(=O)OCCN2C(=O)c3cccc4c(N5CCOCC5)ccc(c34)C2=O)cc1	inactive
CCOC(=O)C1(Cc2ccccc2C(F)(F)F)CCN(CC(O)CO)CC1 (centres undefined)	inactive
O=C(/C=C/c1ccc([N+](=O)[O-])cc1)c1ccccc(=O)c1O	13.4 µM (active)
Cc1cccn2c(=O)c3cc(S(=O)(=O)c4ccc(F)cc4)c(=N)n(Cc4ccco4)c3nc12	inactive
CCC1CCCCN1CCCNC(=O)c1[nH]c2ccccc2c1Sc1ccc(Cl)cc1 (centres undefined)	39.8 µM (active)
CCOC(=O)c1cc2c(=O)n3cccc(C)c3nc2n(Cc2ccco2)/c1=N/C(=O)c1ccccc1	inactive
C=C1CC(COc2cc(=O)oc3ccccc23)(c2ccccc2)OC1=O (centres undefined)	39.8 µM (active)
CCN(CC)c1ccc2cc(C(=O)Nc3ccccn3)c(=O)oc2c1	inactive
CC1CN(Cc2cc(=O)oc3cc(O)c(Cl)cc23)CC(C)O1 (centres undefined)	inactive
O=C(O)COc1c(Cl)cc(/C=C2/NC(=O)NC2=O)cc1Br	inactive
Nc1ccc2nc(-c3ccccc3)cnc2c1	inactive
O=C(Cc1ccccc1F)Nc1ccccc1-c1ccccc1	inactive
CCn1c(=N)c(C(=O)NC2CCCCC2)cc2c(=O)n3cc(C)ccc3nc21	inactive
Cc1noc(C)c1COc1ccc(C(=O)NCCc2ccc(S(N)(=O)=O)cc2)cc1	inactive

SMILES	Potency
C=CC[C@@H](CC(=O)N[C@@H](CO)Cc1ccccc1)C(=O)N[C@H](COC(=O)[C@@H](CC=C)CC(=O)OC(C)(C)C)Cc1c[nH]c2ccccc12	28.2 µM (active)
C=CC[C@@H](CC(=O)N[C@H](CO)Cc1ccccc1)C(=O)N[C@H](COC(=O)[C@@H](CC=C)Cc1ccc(F)cc1)Cc1c[nH]c2ccccc12	25.1 µM (active)
CCCCCCc1cc2cc(-c3nnc(-c4ccccc4O)o3)c(=O)oc2cc1O	inactive
O=C(CN1C(=O)NC2(CCCCC2)C1=O)Nc1ccc2c(c1)CCC2	28.2 µM (active)
COc1ccc2sc(N(CCCN(C)C)C(=O)c3ccc(S(=O)(=O)N4CCCc5ccccc54)cc3)nc2c1	39.8 µM (active)
O=C1CCC(=O)N1c1nc2n(n1)C(c1ccccc1)C=C(c1ccc(Br)cc1)N2 (centres undefined)	inactive
CCCn1c(=N)c(S(=O)(=O)c2ccccc2)cc2c(=O)n3ccccc3nc21	inactive
CCCCn1c(NC(=O)c2ccccc2)c(C#N)c2nc3ccccc3nc21	inactive
Cc1ccc(Cn2nc(C)c(NC(=O)CSc3nc4c(c(C(F)(F)F)n3)CCc3ccccc3-4)c2C)cc1	20 µM (active)
CCOC(=O)CN1C(=O)S/C(=C\c2ccc3c(c2)OCO3)C1=O	inactive
COc1cccc(-c2nn(-c3ccccc3)cc2CN(C)Cc2c(C)nc3ccccn23)c1	39.8 µM (active)
Cc1ccc(S(=O)(=O)NC(C)C(=O)OCC(=O)Nc2sccc2C(N)=O)cc1 (centres undefined)	inactive
COc1ccc(C(=O)OCCOc2ccccc2C(C)=O)c(O)c1	inactive
CCn1cnc2sc(C(=O)Oc3ccc(Br)cc3)c(C)c2c1=O	inactive
COc1ccccc1N1C(=O)CC(N(O)c2ccccc2)C1=O (centres undefined)	inactive
CCCCNc1nc2cccnc2s1	inactive
COc1ccc(N2C(=O)CC(N3CCN(c4ccccc4)CC3)C2=O)cc1 (centres undefined)	inactive
Cc1ccc2[nH]c(SCC(=O)c3ccc(O)cc3O)nc2c1	inactive
Cc1ccccc1NC(=O)c1ccc2snnc2c1	inactive
CCN(CC)c1ccc(-c2nc3cnccn3c2NC2CCCC2)cc1	inactive

— ChEMBL document CHEMBL1201862, “PubChem BioAssay data set” (2004)
